Experimental findings from PubChem BioAssay AID463195 (Sanford-Burnham Center for Chemical Genomics, 2010) are described below.

Molecules are shown by their SMILES. Screen size: about 330,000 compounds; about 4,600 (1.4%) were called active. Many of the other results were omitted from the sample, so actives are more common in it than they were. Values without a mark were called inactive.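 Rule for the calls: active = inhibition of 40% or more at the single tested concentration; inactive = the rest.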

The nature of this test: growth inhibitors of isogenic TIM10 control yeast, primary screen, counter-screen for tim10-1 yeast inhibitor project, luminescence, uHTS (AID 463195).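 Note: wild-type TIM10 isogenic control strain grown at permissive 25 °C; 0% = DMSO yeast wells and 100% = minimal medium wells without yeast.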 Conditions: S. cerevisiae TIM10 strain growth, BacTiter-Glo luminescence, 24 h; at 10 µM; stronger effect = higher value. On the technique in general: The purpose of a counterscreen is to sort out artefacts and off-target activity.
Regarding `Cc1ccc2[nH]c3c(=O)n(CC(=O)NCCc4ccc(Cl)cc4)ncc3c2c1`, the inhibition – broadly, the change of the read-out against control, counted positive when it falls – is -0.819%.
Next, `COC(=O)c1c(NC(=O)CCN2CCOCC2)sc2c1CCCC2`: 9.98%; `O=C(CN1CCCCC1)N1c2ccccc2Sc2ccc(C(F)(F)F)cc21`: 13.9%; `CO/N=C/c1cn(-c2ccc(Cl)cc2)nn1`: 5.41%.
Consider `O=C(NCc1ccccc1)c1ccc(CNc2c(N3CCCC3)c(=O)c2=O)cc1`, for which the inhibition was 2.83%.
Next, `O=S(=O)(c1cccc(-c2cn3ccccc3n2)c1)N1CCCC1`: 9%.
Next, `COC(=O)c1ccc(-n2cnc3ccccc32)nc1`: 10.4%; `COc1ccc(Oc2coc3cc(OC(=O)c4cncc(Br)c4)ccc3c2=O)cc1`: 22.3%.
As to `Cc1csc(=O)n1CC(=O)Nc1ccc(S(C)(=O)=O)cc1`, the inhibition was -3.37%.
On to `Fc1ccccc1N=C1Nc2cccc3cccc1c23`, for which the inhibition was 5.3%.
Regarding `NC(=O)c1cc(S(=O)(=O)N2CCCC2)ccc1OCc1ccc(F)cc1`, the inhibition was -5.53%.
Turning to `Cc1ccc(-c2ccc(/C=C(\C#N)C(N)=S)o2)c([N+](=O)[O-])c1`, the inhibition was 51.5% (active).
As to `O=C(CNS(=O)(=O)c1ccc(Br)s1)N1CCN(C(=O)c2ccco2)CC1`, the inhibition was -4.25%.
Turning to `Cc1ccc(Cl)cc1NC(=O)C1CCCN(c2cnccn2)C1` (configuration not stated), the inhibition is 5.02%.
Take `COc1ccc2ccn(C)c2c1`: the inhibition is -5.57%.
For the molecule `CC(=O)Nc1ccc(C(=O)N(C2=NC(C)CS2)c2ccc(Cl)cc2)cc1` (configuration not stated), the inhibition was 20.1%.
Turning to `Cc1nn2c(c1-c1ccccc1)N=C(c1ccco1)CC2c1ccccc1` (configuration not stated), the inhibition is 48.1% (active).
Regarding `O=C(Nc1ccnc(-c2ccncc2)n1)c1cccs1`, the inhibition was 5.09%.
`Cc1ccc2nc(N(CCN(C)C)C(=O)C3=COCCO3)sc2c1`: the inhibition is 53.1% (active).
`CC(C)c1ccc(S(=O)(=O)N2CCN(C(C)C(=O)NC3CCCC3)CC2)cc1` (configuration not stated): the inhibition was -30.5%.
Under `O=C(O)CCCC(=O)Nc1ccccc1-n1ccnc1` stands 95.9% (active); under `COc1ccc(NC(=O)CC2C(=O)NC3CCCCC3N2C(=O)c2ccc(F)cc2)cc1` (configuration not stated), -3.23%; under `CCOC(=O)c1cc(C(=O)Nc2ccc(S(=O)(=O)Nc3ccc(OC)cc3)cc2)nn1C`, 8.95%.
For `CC(=O)OCC(COC(C)=O)OC(C)=O`, the inhibition is 5.8%.
Consider `CCn1c(=O)c2ccccc2n(CC(=O)N2CCCc3ccccc32)c1=O`, for which the inhibition was -2.71%.
Under `O=C(CSc1nncs1)NC1CCCc2ccccc21` (configuration not stated) stands -4.46%.
Regarding `Cc1ccc(C(=O)N2CC(=O)Nc3ccc(F)cc3C2c2ccc(F)cc2)cc1` (configuration not stated), the inhibition is 20.6%.
Under `COCCn1c(C)cc(C(=O)COC(=O)/C=C/c2cccc(OC)c2)c1C` stands 17.6%.
In the case of `O=C(c1ccccn1)c1ncc(C(F)(F)F)cc1Cl`, the inhibition was -12.3%.
Regarding `Nc1cccc(-c2cc(-c3ccccc3)nc(-c3cccc(N)c3)n2)c1`, the inhibition is 44.2% (active).
Next, `CC(C)(C)C(=O)/C(C#N)=C/c1ccc(O)cc1`: -0.948%.
For `COC(=O)c1cc(=O)n(-c2c(Cl)cc(C(F)(F)F)cc2Cl)[nH]1`, the inhibition is -4.96%.
Under `COc1ccc(NC(=S)NCC2CCN(c3ccc(OC)cc3)C2)cc1` (configuration not stated) stands 48% (active); under `CCCCn1c(N)c(N(CCOC)C(=O)c2cccc(S(=O)(=O)N3CCCCC3)c2)c(=O)[nH]c1=O`, -2.98%.
Turning to `CS(=O)(=O)N(CC(=O)N1CCOCC1)c1ccc2c3c(cccc13)CC2`, the inhibition is 8.14%.
Take `Oc1[nH]c2ccc(Br)cc2c1N=Nc1nn[nH]n1`: the inhibition is 6.35%.
For the molecule `Cc1cccc(OCc2nnc(SCc3nc4cc(C(F)(F)F)ccc4c(=O)[nH]3)o2)c1`, the inhibition was 23%.
`O=C(Nc1cccc(S(=O)(=O)N2CCCCC2)c1)c1cncc(Br)c1`: the inhibition was 8.29%.
For `O=C1NC(=O)C2C1C(c1ccc([N+](=O)[O-])cc1)=NN2Cc1ccccc1` (configuration not stated), the inhibition is 46.2% (active).
`O=C1c2ccccc2S(=O)(=O)c2cc(N3CCN(c4ccccn4)CC3)ccc21`: the inhibition is -6.37%.
Take `COc1cc(/C=C/CO)cc(OC)c1O[C@@H]1O[C@H](CO)[C@@H](O)[C@H](O)[C@H]1O`: the inhibition is -4.81%.
Next, `COc1ccc(S(=O)(=O)N(CC(=O)N/N=C/c2ccc(C(=O)O)cc2)Cc2ccccc2)cc1OC`: -21.2%.
`Cc1c(CNCCc2ccccc2)c(C(=O)O)c(C)n1-c1ccccc1`: the inhibition is -4.69%.
Under `COc1ccc(-c2cc(C3CCN(c4ncccc4[N+](=O)[O-])CC3)[nH]n2)cc1` stands 33%; under `O=C(COC(=O)c1cc([N+](=O)[O-])ccc1NCc1ccccc1)NC1CCCCC1`, -9.16%.
Under `O=c1nc2s/c(=C\c3ccco3)c(=O)n2nc1Cc1ccccc1` stands 63.3% (active); under `O=C(O)CCCC(=O)N1N=C(c2ccco2)CC1c1ccco1` (configuration not stated), -11.4%.
For `O=C(Nc1ccc2c(c1)CCC2)c1ccc(Br)s1`, the inhibition was 61.4% (active).
Consider `O=[N+]([O-])c1ccc(N2CCN(c3ccc(F)cc3)CC2)cn1`, for which the inhibition was 9.61%.
With `O=C(COC(=O)c1ccc(Br)o1)NC12CC3CC(CC(C3)C1)C2`, the inhibition is 25.9%.
For the molecule `CCN(CC)P(=O)(Nc1ccc(SC(F)F)cc1)c1ccc(N(C)C)cc1NC(=O)c1ccco1` (configuration not stated), the inhibition is 19%.
`CCOC(=O)C1=C(C)N=c2s/c(=C\C(=O)OC)c(=O)n2C1c1ccc(OC)cc1` (configuration not stated): the inhibition is 61.5% (active).
Consider `O=C(NC(=S)Nc1cccc2c(O)cccc12)c1cccc(Br)c1`, for which the inhibition is 20.4%.
On to `Cc1nn(Cc2ccccc2Cl)c(C)c1NC(=O)Cn1nc([N+](=O)[O-])c(Cl)c1C`, for which the inhibition was 2.84%.
Next, `COc1ccc(CN(C(=O)CSc2nnc(-c3ccc(OC)c(OC)c3)o2)c2ccc(F)cc2)cc1`: 40.5% (active); `Cc1ccc(Nc2nc(-c3ccc(O)cc3O)cs2)nc1`: 11.7%.
For the molecule `O=C(CSc1cccc[n+]1[O-])c1ccc(Cl)cc1`, the inhibition was 1.21%.
As for `Cc1cccc(N(C(=O)c2ccc(CN3CCOCC3)o2)C(C(=O)NC2CCCCC2)c2ccc(F)cc2)c1` (configuration not stated), the inhibition was -2.65%.
Under `Cc1cccc(C(=O)Nc2ccc(C(=O)/C=C/c3cccs3)cc2)c1` stands 10%.
As to `Cc1cc(C)n(-c2nc(SCC(=O)N3CCCC3)c3c4c(sc3n2)CCCC4)n1`, the inhibition is 47.4% (active).
On to `COC1=C(N2CCOCC2)C(=O)c2ccccc2C1=O`, for which the inhibition is -3.21%.
In the case of `O=C(NCc1ccccc1)C1CCCN(c2nc3ccsc3c(=O)s2)C1` (configuration not stated), the inhibition was -2.48%.
`C[C@]12CC[C@H](O)CC1=CCC1C2CC[C@@]2(C)C1CC[C@@H]2NC(=O)CCC(=O)O` (some centres not stated): the inhibition was -2.58%.
For `COc1ccc(C/C(N)=N/OC(=O)c2ccco2)cc1OC`, the inhibition was -7.79%.
Regarding `O=C(/C=C/Sc1ncn[nH]1)c1ccc(Cl)cc1`, the inhibition was 73.5% (active).
For `CCc1nc2sc(C(=O)O)c(N)c2c2c1CCCC2`, the inhibition was -94.9%.
As to `C=CCN(c1ccc(Cl)cc1)S(=O)(=O)c1cccc(C(=O)OCC(=O)N(C)C)c1`, the inhibition is -12.8%.
As to `CCCOCC(O)CC(CC)C(=O)NNC(=S)Nc1ccccc1` (configuration not stated), the inhibition is 7.95%.
As for `Cc1nn(-c2ncc(C(F)(F)F)cc2Cl)c(=O)n1-c1ccccc1`, the inhibition is 10.6%.
As for `Oc1c(Cl)cc(Cl)c(Cl)c1Cc1c(O)c(Cl)cc(Cl)c1Cl`, the inhibition was 90.7% (active).
`COc1ccc(NC(=O)C/C(C)=N/NC(=O)c2cnccn2)cc1Cl`: the inhibition is 3.17%.
`COc1ccc(-c2cn[nH]c2-c2ccc(OC)cc2)cc1`: the inhibition is 35%.
With `CSc1ccccc1-c1nnc(-c2ccc(Cl)cc2)o1`, the inhibition was 8.43%.
Next, `Cc1cc(C)n(CC(O)CN(c2ccccc2)S(=O)(=O)c2ccc3ccccc3c2)n1` (configuration not stated): 48% (active).
As to `Cc1c(NC(=O)C(C)OC(=O)c2c3c(nc4ccccc24)CCC(C)C3)c(=O)n(-c2ccccc2)n1C` (configuration not stated), the inhibition was -6.65%.
Take `CCOC(=O)C1Sc2[nH]c(=O)sc2C(c2ccc(Cl)cc2)C1C(=O)OCC` (configuration not stated): the inhibition is 44.2% (active).
Take `CC1=NN(C(N)=S)C(=O)C1N=Nc1cc(Cl)ccc1Cl` (configuration not stated): the inhibition was 28.1%.
For the molecule `CCN(CCCCOC(=O)c1ccc(OC)c(OC)c1)C(C)Cc1ccc(OC)cc1` (configuration not stated), the inhibition was -1.12%.
For the molecule `CCOC(=O)CSc1nc2ccc(C)cc2n2cnnc12`, the inhibition was 3.21%.
As to `COC(=O)c1cccc(N2C(=O)C3C4C=CC(CC4)C3C2=O)c1` (configuration not stated), the inhibition is -2.62%.
In the case of `CCOC(=O)c1cnc2ccc(F)cc2c1Nc1ccc2c(c1)OCCO2`, the inhibition was 37.4%.
`CC(C)C(NC(=O)C1CCC(C(C)(C)C)CC1)C(=O)NCCCN1CCCCC1` (configuration not stated): the inhibition was 6.75%.
As for `Cc1cccc(NC(=O)Nc2cccc(Oc3c(F)c(F)c(F)c(F)c3F)c2)c1`, the inhibition was 8.17%.
Next, `O=C(NC(=O)c1ccccc1N1CCCCC1)Nc1ccc(Br)cc1`: 14.8%.
As to `O=C(Nc1ccc(O)cc1)c1ccc(NC(=O)c2ccco2)cc1`, the inhibition was -7.64%.
Next, `COc1cc(NC(=O)C2CC(c3ccccc3O)=NO2)c(OC)cc1Cl` (configuration not stated): -3.49%; `Cc1nccc(-c2ccc(-n3c(C)ccc3C)cc2)n1`: 6.83%.
On to `Cc1ccc(NC(=O)C2CCCN2C(=O)OCc2ccccc2)cc1C` (configuration not stated), for which the inhibition is -1.12%.
As to `CSc1ccc(S(=O)(=O)NC2CCCCC2)cc1`, the inhibition is 5.32%.
Regarding `COc1ccccc1/C=C/C(=O)NC1CC2CCC1C2` (configuration not stated), the inhibition is 18.9%.
As to `C/C(=N\NC(=O)C(N)=O)c1ccc2c(c1)OCCO2`, the inhibition was 9.07%.
Regarding `CC(C)(C)n1ncc2c(=O)n(Cc3c(Cl)cccc3Br)cnc21`, the inhibition was 5.55%.
